Results filed as inconclusive are left out. Activity calls are given as the source filed them. Unless noted, the call rests on the fitted dose curve; in most records, active means well fitted curve in the direction sought with a large enough effect; inconclusive means small, poorly fitted or top-dose-only effect, or another doubt; inactive means no such curve, though single readings can be large; an effect the other way counts as inactive or inconclusive.

The target of assay [1] is ATP-dependent 6-phosphofructokinase (Trypanosoma brucei brucei) (UniProt O15648). Kind of assay: qHTS Assay to Find Inhibitors of T. brucei phosphofructokinase: hit validation (AID 492961).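 Further: luminescence reports ADP formed as PFK phosphorylates fructose-6-phosphate with ATP.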 The gist of the method: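 ADP-Glo luminescence read-out of ADP formed by 1.25 nM PFK from 0.1 mM ATP and 0.5 mM F6P (TEA pH 8.0, 45 min, RT). Compounds titrated; activity normalized to no-enzyme and full-enzyme controls.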
(In qHTS, concentration-response curves come from the screen itself.)

A short description of assay [2]: S16 Schwann cell PMP22 intronic element beta-lactamase assay (AID 624044; calls by dose curve; further: nearly all actives have a fitted effect of over 15% in size). The gist of the method: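 Beta-lactamase reporter under a PMP22 intronic regulatory element in stable S16 rat Schwann cells; 24 h compound exposure. 460 nm blue signal normalized between DMSO (0%) and potassium clavulanate, with 535 nm FRET tracking viability; curves classed by r2 and response.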

Another assay has as its system ATS189. The assay can be described thus: qHTS profiling for inhibitors of Plasmodium falciparum proliferation (AID 504749). Further: nearly all actives have a fitted effect of over 60% in size. Further: potency means the concentration at half of the fitted maximal effect. The conditions noted are these: P. falciparum in erythrocytes, SYBR Green DNA, 72 h; series mostly up to 12.8 µM. The method in brief:
(§1)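 SYBR Green fluorescence of parasite DNA, read after lysis and overnight dark incubation, measured growth over 72 h in erythrocyte culture at 0.3% parasitemia and 2.5% hematocrit. Data normalised to DMSO and 0.29 uM artemisinin, with plate-drift correction.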

Another assay concerns ATS95. Described as above. Particulars: P. falciparum in erythrocytes, SYBR Green DNA, 72 h; series mostly up to 12.8 µM. The gist of the method:
as §1

The test system of a further assay is CP203. Described as above. Particulars: P. falciparum in erythrocytes, SYBR Green DNA, 72 h; series mostly up to 12.8 µM. The method in brief:
as §1

The subject of a further assay is CP247. The description is as above. Particulars: P. falciparum in erythrocytes, SYBR Green DNA, 72 h; series mostly up to 12.8 µM. The gist of the method:
as §1

For a further assay, the system named is CP250. The description is as above. The conditions noted are these: P. falciparum in erythrocytes, SYBR Green DNA, 72 h; series mostly up to 12.8 µM. The method in brief:
as §1

The next assay relates to CP260. Described as above. Particulars: P. falciparum in erythrocytes, SYBR Green DNA, 72 h; series mostly up to 12.8 µM. The gist of the method: as §1
The next assay relates to CP297. Described as above. The conditions noted are these: P. falciparum in erythrocytes, SYBR Green DNA, 72 h; series mostly up to 12.8 µM. The gist of the method:
as §1

For another assay, the system named is CP335. The assay is described as above. Particulars: P. falciparum in erythrocytes, SYBR Green DNA, 72 h; series mostly up to 12.8 µM. The gist of the method: as §1
In the next assay the test system is DIV17. The description is as above. Particulars: P. falciparum in erythrocytes, SYBR Green DNA, 72 h; series mostly up to 12.8 µM. The method in brief: as §1
Another assay has as its system Dd2. The assay is described as above. The conditions noted are these: P. falciparum in erythrocytes, SYBR Green DNA, 72 h; series mostly up to 12.8 µM. The method in brief:
as §1

For the next assay, the system named is HB3. The assay is described as above. Particulars: P. falciparum in erythrocytes, SYBR Green DNA, 72 h; series mostly up to 12.8 µM. The gist of the method:
as §1

A further assay has as its system ICS. The assay is described as above. The conditions noted are these: P. falciparum in erythrocytes, SYBR Green DNA, 72 h; series mostly up to 12.8 µM. The gist of the method:
as §1

Another assay relates to P93_24. The assay is described as above. Particulars: P. falciparum in erythrocytes, SYBR Green DNA, 72 h; series mostly up to 12.8 µM. The method in brief: as §1
In a further assay the test system is P94_40. The description is as above. The conditions noted are these: P. falciparum in erythrocytes, SYBR Green DNA, 72 h; series mostly up to 12.8 µM. The method in brief: as §1
Another assay relates to TAB113. The assay is described as above. The conditions noted are these: P. falciparum in erythrocytes, SYBR Green DNA, 72 h; series mostly up to 12.8 µM. The gist of the method: as §1
Another assay deals with TAB165. The assay is described as above. The conditions noted are these: P. falciparum in erythrocytes, SYBR Green DNA, 72 h; series mostly up to 12.8 µM. The method in brief: as §1
Another assay relates to CP266. The description is as above. Particulars: P. falciparum in erythrocytes, SYBR Green DNA, 72 h; series mostly up to 12.8 µM. The gist of the method: as §1
Assay [3] is described as follows: Confirmation and Secondary Assay for Modulators of Hemoglobin Beta Chain Splicing at IVS2 654 locus (AID 910).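 Further: HeLa cells stably carrying EGFP split by mutant beta-globin IVS2-654 intron; per-well total GFP intensity by laser scanning cytometry after 2-day treatment.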 The gist of the method: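 Readout: per-well total peak green fluorescence (488 nm ex, 500–520 nm em) from objects 5–250 µm, reflecting correct splicing of an EGFP-654 reporter. Compounds were applied for 2 days at 37 °C to overnight-plated HeLa EGFP-654 cells; controls were DMSO and 500 nM IVS2-654 PNA.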

Chain of ATP-dependent 6-phosphofructokinase (Trypanosoma brucei brucei) (O15648 whole entry, looked up): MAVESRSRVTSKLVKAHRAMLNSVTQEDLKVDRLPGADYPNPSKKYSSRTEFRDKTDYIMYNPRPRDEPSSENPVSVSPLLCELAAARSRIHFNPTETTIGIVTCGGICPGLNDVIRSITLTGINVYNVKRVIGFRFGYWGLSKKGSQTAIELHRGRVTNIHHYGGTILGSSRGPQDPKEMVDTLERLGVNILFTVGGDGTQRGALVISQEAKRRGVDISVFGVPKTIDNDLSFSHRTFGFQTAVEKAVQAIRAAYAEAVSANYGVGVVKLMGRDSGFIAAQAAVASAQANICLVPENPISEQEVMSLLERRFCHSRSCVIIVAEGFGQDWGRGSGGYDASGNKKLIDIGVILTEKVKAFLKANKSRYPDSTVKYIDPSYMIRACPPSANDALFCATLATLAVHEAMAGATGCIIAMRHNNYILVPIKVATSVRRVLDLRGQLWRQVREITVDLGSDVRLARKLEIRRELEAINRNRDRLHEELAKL

As for `COc1cc(N[C@@H](C)CCCN)c2ncccc2c1`, in assay [1], the result was inactive. The Potency entry in assay [2] was “inactive”. In addition, the Potency was 2240 nM (active) in the assay on ATS189; 3160 nM (active) with ATS95; 3610 nM (active) in the assay on CP203; 3550 nM (active) with CP247; 1260 nM (active) in the assay on CP250; 1410 nM (active) in the assay on CP260. Moreover, the Potency in the assay with CP297 is 3610 nM (active); in the assay on CP335, 4050 nM (active); in the assay with DIV17 it was 642 nM (active); in the assay with Dd2, 1410 nM (active); in the assay with HB3 it was 2240 nM (active); in the assay with ICS, 708 nM (active). The Potency is 1000 nM (active) with P93_24, 1410 nM (active) with P94_40, 1410 nM (active) with TAB113 and 891 nM (active) in the assay with TAB165.
As for `CC=C(/C(=C/C)c1ccc(O)cc1)c1ccc(O)cc1`, in assay [1], the call was inactive. Moreover, the Potency entry (in assay [2]; in the assay on ATS189; with ATS95; in the assay on CP203; with CP247; in the assay with CP250) was “inactive” in each case. For the same compound, the Potency entry in the assay with CP260, with CP266, with CP297, with CP335, in the assay with DIV17 and in the assay with Dd2 was “inactive” in each case. Moreover, the Potency entry in the assay on HB3, with ICS, in the assay on P93_24, in the assay with P94_40, with TAB113 and with TAB165 was “inactive” each time.
`CCOC(=O)Oc1c(OC)cc(C(=O)O[C@H]2C[C@H]3CN4CCc5c([nH]c6cc(OC)ccc56)[C@@H]4C[C@H]3[C@@H](C(=O)OC)[C@@H]2OC)cc1OC`: the compound was classed as inactive in assay [1]. The Potency result in assay [2] was “inactive”. Further, the Potency in the assay with CP260 was 2510 nM (active); with CP297, 7210 nM (active); with DIV17, 5730 nM (active); with ICS, 2820 nM (active); in the assay with P93_24, 3980 nM (active); with TAB113 it was 3980 nM (active). For the same compound, the Potency in the assay on TAB165 was 3550 nM (active).
`CCC(C)(C)C(=O)O[C@@H]1C[C@H](C)C=C2C=C[C@H](C)[C@@H](CC[C@H]3C[C@@H](O)CC(=O)O3)[C@H]21`: the compound was called inactive in assay [1]. The Potency result (in [2]; in the assay with ATS189; in the assay with ATS95; in the assay with CP203; in the assay on CP247; in the assay on CP250) was “inactive” throughout. The Potency entry in the assay with CP260, in the assay with CP266, with CP297, in the assay on DIV17 and in the assay on P93_24 was “inactive” each time.
As to `O=C(OC[C@@H](O)CO)c1ccccc1Nc1ccnc2cc(Cl)ccc12`, the compound was called inactive in assay [1]. Besides, the Potency entry with ATS189, in the assay with ATS95, in the assay with CP203, in the assay with CP247, in the assay with CP250 and with CP260 was “inactive” throughout. In addition, the Potency result in the assay on CP266, in the assay with CP297, in the assay with CP335, in the assay on Dd2, in the assay on HB3 and in the assay on P93_24 was “inactive” each time. Further, the Potency entry with P94_40, with TAB113 and in the assay on TAB165 was “inactive” throughout.
`FC(F)(F)c1ccccc1-c1ccc2ncnc(NC3CCNCC3)c2c1`: the Potency result in assay [3] is “inactive”.
With `CC1(C)S[C@@H]2[C@H](NC(=O)[C@@H](N)c3ccccc3)C(=O)N2[C@H]1C(=O)O[C@H]1OC(=O)c2ccccc21`, the compound was classed as inactive in assay [1]. For the same compound, the Potency result (in assay [2]; with ATS189; in the assay with ATS95; in the assay with CP203; in the assay with CP247; with CP250) was “inactive” in each case. In addition, the Potency result in the assay with CP260, in the assay on CP266, in the assay on CP297, in the assay with CP335, in the assay with DIV17 and in the assay with Dd2 was “inactive” each time. The Potency entry in the assay with HB3, in the assay on ICS, in the assay with P93_24, in the assay with P94_40, in the assay with TAB113 and with TAB165 was “inactive” throughout.
In the case of `COC(=O)[C@@H]1[C@@H]2C[C@H]3c4[nH]c5cc(OC)ccc5c4CCN3C[C@@H]2C[C@H](OC(=O)/C=C\c2cc(OC)c(OC)c(OC)c2)[C@H]1OC`, the compound was called inactive in [1]. In addition, the Potency result (in assay [2]; in the assay on CP266) was “inactive” throughout. Further, the Potency with ICS is 4470 nM (active); in the assay on P93_24 it was 3160 nM (active); in the assay on TAB165, 3160 nM (active).
Take `COc1ccc(-c2cc(=O)c3c(O)cc(O)cc3o2)cc1`: the Potency entry in assay [3] is “inactive”.

The values above are taken from PubChem BioAssay (NCATS).
